High-throughput results (PubChem BioAssay)
mHTT CaM bind: mutant huntingtin-calmodulin interaction inhibitors – biochemical, AlphaScreen, primary screen; AlphaScreen His-mHTT/GST-CaM binding, luminescence; 3.6% of 190,000 active; inhibition, % at 15 µM; P42858;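 also: 0% = both proteins with DMSO and 100% = one protein alone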
Pf apPOL inh: Pf-apPOL inhibitors, biochemical, fluorescence | Plasmodium falciparum apicoplast DNA polymerase (apPOL) | Recombinant Pf-apPOL, molecular beacon fluorescence, 1.5 h | inhibition, % at 10 µM | 0.25% of 210,000 active | AID 1794808, 2022
Active calls of the source: *; / = not tested or not shown. Many of the other results were omitted from the sample, so hits are more common in it than they were. Rule as the data show it: active = inhibition above about 50%; inactive = the rest.

SMILES	mHTT CaM bind	Pf apPOL inh
O=C(NC1CCN(Cc2ccccc2)CC1)c1cccn2c(=O)c3cc(Cl)ccc3nc12	13	-2
O=C(CN1N=C(c2ccc(Cl)cc2)CCC1=O)NCCN1CCc2ccccc2C1	52*	-9
O=C(c1cc(C2CC2)[nH]n1)N1CCc2nc3cc(-c4ccccc4Cl)[nH]n3c(=O)c2C1	59*	26
Cc1ccccc1-c1nc(C2CCN(S(=O)(=O)c3ccc(Cl)cc3)CC2)no1	-8	-2
Cc1cc([N+](=O)[O-])ccc1NCc1c[nH]c2ccccc12	69*	2
O=C(O)C(Cc1ccccc1)NC(=O)C1CCCN1C(=O)COc1ccccc1 (centres undefined)	-6	2
O=C1C(=Cc2cc3ccccc3o2)Oc2c1ccc(O)c2CN1CCN(CCO)CC1	21	-5
COc1ccc(OC)c(/C=C2/N=C(c3ccc(Br)cc3)OC2=O)c1	0	-2
O=C(CNCCO)Nc1sc2c(c1C(=O)Nc1ccc(Br)cc1)CCC2	66*	-1
COc1ccc2nc(NC(=O)Cn3c(-c4ccccc4F)nc4ccccc4c3=O)sc2c1	100*	-8
Cc1cc(N2CCN(C(=O)c3ccco3)CC2)n2c(nc3ccccc32)c1C#N	0	2
Cc1ccc(C)c(S(=O)(=O)N=C2C=C(Nc3ccccc3)C(=O)c3ccccc32)c1	89*	-3
O=C(NCc1ccccn1)c1cn(-c2ccc(F)cc2)nn1	-1	-16
COc1ccccc1C(CC(=O)O)c1ccc2c(c1)OCO2 (centres undefined)	-1	-7
O=C(c1ccc(SCc2cccnc2)c([N+](=O)[O-])c1)N1CCCC1	4	-7
COc1cc(OC)c2ccc(=O)oc2c1C(CCN1CCOCC1)c1ccc(N(C)C)cc1 (centres undefined)	47	-8
COc1ccc(C(=O)NC2CCN(c3ccc(F)cc3)C2=O)cc1F (centres undefined)	5	-2
Cc1ccc(-n2[nH]c(=O)c(C=c3c(C)c(C#N)c4nc5ccccc5n4c3=O)c2O)cc1Cl	51*	3
COCCCNC(=O)C1CCN(Cc2ccc(C)o2)CC1	1	-3
COc1ccc(C=C2Oc3cc(OCC(=O)OC(C)C)ccc3C2=O)c(OC)c1OC	-2	-10
CCn1cc(C(=O)NCc2cc(-c3cccs3)on2)c(=O)c2ccc(C)nc21	-13	-5
Cc1ccc(NC(=O)C2CC(=O)N(CCc3c[nH]c4ccc(F)cc34)C2)cc1C (centres undefined)	27	-4
Cc1cccc(-c2nnc(C)c(N3CCc4ccccc4C3)n2)c1	100*	-1
O=C1Nc2ccc(Br)cc2/C1=C/c1ccc(O)c(O)c1	96*	2
CCC(=O)N(C)CC(=O)N1N=C(c2ccc(C)c(C)c2)CC1c1ccc(C)cc1 (centres undefined)	47	0
SMILES	mHTT CaM bind	Pf apPOL inh
Cc1cc(C)c(C2=NC(c3ccccc3)(c3ccccc3)c3ccccc3N2)c(=O)[nH]1	32	-8
CCC(C)NC(=O)c1cc(S(=O)(=O)N2CCc3ccccc32)ccc1F (centres undefined)	3	-3
CCN1CCN(c2ncc3c(n2)CCN(Cc2cc(Br)cs2)C3)CC1	34	-1
Cc1ccc(C(=O)N2CCCn3nc(-c4ccc(Cl)cc4)cc3C2)s1	71*	3
CC1(C(=O)O)COC(c2ccc([N+](=O)[O-])cc2)OC1 (centres undefined)	-3	-3
O=C(Nc1nc(-c2ccc3c(c2)OCO3)cs1)c1ccccc1Br	24	0
O=C(CCC1CCCN(c2cc(NC3CC3)ncn2)C1)NCc1ccc(F)cc1 (centres undefined)	4	-4
CN1C(=O)/C(=C\c2nc3ccccc3c(=O)[nH]2)c2ccccc21	-2	-1
COc1ccc(CNC(=O)CC2CCN(C(=O)c3ccccc3)CC2)cc1	-7	-4
CC(=O)Nc1ccccc1NC(=O)c1ccccc1[N+](=O)[O-]	60*	1
Cc1ccccc1-n1nc2c(c1NC(=O)c1ccc([N+](=O)[O-])cc1)CSC2	84*	3
COc1ccc(C2=NN(C(=O)CN3CCOCC3)C(c3ccc(C)cc3C)C2)cc1 (centres undefined)	50	-4
COc1c2c(cc3c1C(CC(=O)c1ccc(C)cc1)N(C)CC3)OCO2 (centres undefined)	-6	-13
CN(C)c1ccc(C(=O)Nc2cc(-c3ccccn3)no2)cc1	-5	-14
CCN(CCCNC(=O)Cc1cn(C)c2ccccc12)c1cccc(C)c1	71*	-5
CCCn1c(=N)c(S(=O)(=O)c2ccc(C)cc2)cc2c(=O)n3cccc(C)c3nc21	-3	-11
CC1(C)C2CCC1(C)C(OCC(O)CN1CCN(c3ccccc3F)CC1)C2 (centres undefined)	47	-3
C=C(C)COc1ccc2oc(C(C)(C)C)c(C(=O)OCC)c2c1	-68	2
Cc1ccc(N=Cc2cc(C)c(C)cc2O)c(O)c1	53*	8
Cc1ccc(Cl)cc1NC(=O)c1ccc(-c2cncnc2)nc1	4	-8
Fc1cc(F)cc(CN2CCC(c3nc(C4CC4)n[nH]3)CC2)c1	-7	-7
CCCCN1CCN(C(=O)CCC2CCN(c3cc(NC4CC4)ncn3)CC2)CC1	10	-5
C1C2CC3CC1CC(C2)C3Nc1nc2nonc2nc1NC1C2CC3CC(C2)CC1C3 (centres undefined)	2	-10
CCCNC(=O)C1(c2ccc(NS(C)(=O)=O)cc2)CC1	-11	-1
c1ccc(-c2nnc3n2C2(CCCC2)Cc2ccccc2-3)cc1	-2	3
SMILES	mHTT CaM bind	Pf apPOL inh
COc1ccccc1NC(=O)CN(c1ccc(C)cc1C)S(C)(=O)=O	0	-3
COc1cc(-c2nc(NCc3ccc(F)cc3)c3ccccc3n2)cc(OC)c1OC	88*	16
CCC(=O)N1CCN(c2nc3c(s2)CC(C(=O)Nc2ccc(Cl)c(C)c2)CC3)CC1 (centres undefined)	10	2
CC1CCN(S(=O)(=O)c2ccc3[nH]c(=O)cc(C(=O)NCc4ccccn4)c3c2)CC1	-12	-6
O=C1CC(c2ccc(Cl)cc2)CC2=C1C(c1cccc([N+](=O)[O-])c1)Nc1ccccc1N2 (centres undefined)	62*	-4
CN(CC(=O)N1N=C(c2ccccc2F)CC1c1ccccc1)C(=O)C1CC1 (centres undefined)	20	0
O=C(CC(c1ccccc1)c1ccccc1)NCCn1nc(-c2ccco2)ccc1=O	69*	32
COc1cccc(C2CC(c3ccc(Br)cc3)=NN2C(=O)c2ccncc2)c1OC (centres undefined)	61*	-5
CCC(=O)N(CCC(c1ccc2c(c1)OCO2)c1ccccc1OC)Cc1ccc2c(c1)OCO2 (centres undefined)	43	5
CCCC(=O)Nc1ccc(NC(=O)COc2ccc(Cl)cc2Cl)cc1	9	6
CCN(CC)c1ccc(C=NCCNC(=O)c2ccc(C)cc2)cc1	3	-1
COc1cccc(C(=O)N2CCc3c(c(C(=O)NCc4ccc(Cl)cc4)nn3C)C2)c1	90*	-2
N#Cc1ccc(Oc2n[nH]c(=O)c3ccccc23)c([N+](=O)[O-])c1	-1	-6
CC(C)CNC(=O)N1CCN(Cc2nc3cccnc3n2-c2ccccc2)CC1	-1	3
CC(=O)NCCc1csc(C2CCN(C(=O)c3ccccc3Cl)CC2)n1	9	0
Nc1cccc(-c2nc3ccc(-c4ccc5nc(-c6cccc(N)c6)[nH]c5c4)cc3[nH]2)c1	97*	-6
Cc1cc2ccccc2n1CCNS(=O)(=O)c1ccc(Br)cc1	36	-1
O=C(CSCc1ccc(Cl)cc1Cl)Nc1ccc2c(c1)OCO2	/	4
CN(CC#CCC(O)(c1ccccc1)c1ccccc1)Cc1ccccc1	87*	-4
O=C(NC1(C(=O)NC2CCCCC2)CCCCC1)c1ccc(=O)[nH]c1	-1	1
